Laboratory results from PubChem BioAssay AID1159580 (chemical genetic matrix, 2015).
Among all 5,500 compounds or so, about 2,000 (36%) were called active. Another 18% or so got no clear call; they are omitted. No stated cut-off is given here; in the data, active means normalized growth mostly below about 0.91 (no sharp cut-off); inconclusive means no clear call, values can overlap the other calls; inactive means mostly above about 0.92. The list shows a part of the results.

Assay: chemical genetic growth profiling, strain panel (AID 1159580);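 further: tested at 20 µM; growth read once vehicle control cultures reached saturation at 30 °C; 1 = growth at the plate median or of vehicle wells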
Details: growth OD

Measured: normalized growth

CCCc1occc(=O)c1/C=C/O
inactive: S. cerevisiae deletion strains, locus YAL013W, strain DEP1, stronger effect = lower value 0.98 | S. cerevisiae deletion strains, locus YBR021W, strain FUR4, stronger effect = lower value 0.999 | S. cerevisiae deletion strains, locus YBR229C, strain ROT2, stronger effect = lower value 0.987 | S. cerevisiae deletion strains, locus YCL029C, strain bik1, stronger effect = lower value 0.97 | S. cerevisiae deletion strains, locus YDL035C, strain GPR1, stronger effect = lower value 0.981 | S. cerevisiae deletion strains, locus YDL074C, strain BRE1, stronger effect = lower value 1.01 | S. cerevisiae deletion strains, locus YDL101C, strain DUN1, stronger effect = lower value 0.982 | S. cerevisiae deletion strains, locus YDL134C, strain PPH21, stronger effect = lower value 0.939 | S. cerevisiae deletion strains, locus YDL185W, strain tfp1, stronger effect = lower value 0.97 | S. cerevisiae deletion strains, locus YDL192W, strain arf1, stronger effect = lower value 0.923 | S. cerevisiae deletion strains, locus YDR101C, strain arx1, stronger effect = lower value 0.943 | S. cerevisiae deletion strains, locus YDR150W, strain NUM1, stronger effect = lower value 0.983 | S. cerevisiae deletion strains, locus YDR162C, strain NBP2, stronger effect = lower value 0.927 | S. cerevisiae deletion strains, locus YDR318W, strain mcm21, stronger effect = lower value 0.942 | S. cerevisiae deletion strains, locus YDR388W, stronger effect = lower value 0.964 | S. cerevisiae deletion strains, locus YEL061C, strain CIN8, stronger effect = lower value 0.98 | S. cerevisiae deletion strains, locus YER110C, stronger effect = lower value 0.963 | S. cerevisiae deletion strains, locus YER155C, strain BEM2, stronger effect = lower value 0.967 | S. cerevisiae deletion strains, locus YER167W, strain BCK2, stronger effect = lower value 0.936 | S. cerevisiae deletion strains, locus YGL078C, strain dbp3, stronger effect = lower value 1 | S. cerevisiae deletion strains, locus YGL086W, strain mad1, stronger effect = lower value 0.979 | S. cerevisiae deletion strains, locus YGL248W, strain PDE1, stronger effect = lower value 0.949 | S. cerevisiae deletion strains, locus YGR078C, strain PAC10, stronger effect = lower value 0.964 | S. cerevisiae deletion strains, locus YGR135W, strain pre9, stronger effect = lower value 0.948 | S. cerevisiae deletion strains, locus YGR252W, strain gcn5, stronger effect = lower value 0.925 | S. cerevisiae deletion strains, locus YHR030C, strain SLT2, stronger effect = lower value 0.986 | S. cerevisiae deletion strains, locus YHR079C, strain IRE1 (second series), stronger effect = lower value 0.959 | S. cerevisiae deletion strains, locus YHR094C, strain hxt1, stronger effect = lower value 0.957 | S. cerevisiae deletion strains, locus YHR129C, strain ARP1, stronger effect = lower value 0.974 | S. cerevisiae deletion strains, locus YHR200W, strain rpn10, stronger effect = lower value 0.95 | S. cerevisiae deletion strains, locus YIL066C, strain RNR3, stronger effect = lower value 0.97 | S. cerevisiae deletion strains, locus YIL073C, strain SPO22, stronger effect = lower value 0.992 | S. cerevisiae deletion strains, locus YIL125W, strain kgd1, stronger effect = lower value 0.964 | S. cerevisiae deletion strains, locus YIR030C, strain dcg1, stronger effect = lower value 0.955 | S. cerevisiae deletion strains, locus YJL095W, strain BCK1, stronger effect = lower value 0.909 | S. cerevisiae deletion strains, locus YJL134W, strain LCB3, stronger effect = lower value 0.984 | S. cerevisiae deletion strains, locus YJL168C, strain set2, stronger effect = lower value 0.987 | S. cerevisiae deletion strains, locus YJL187C, strain SWE1 (second series), stronger effect = lower value 0.963 | S. cerevisiae deletion strains, locus YJR043C, strain POL32, stronger effect = lower value 0.943 | S. cerevisiae deletion strains, locus YJR075W, strain HOC1, stronger effect = lower value 0.945 | S. cerevisiae deletion strains, locus YKL009W, strain mrt4, stronger effect = lower value 1.02 | S. cerevisiae deletion strains, locus YKL068W, stronger effect = lower value 0.972 | S. cerevisiae deletion strains, locus YKL085W, strain MDH1 (second series), stronger effect = lower value 0.96 | S. cerevisiae deletion strains, locus YKL085W, strain MDH1, stronger effect = lower value 0.96 | S. cerevisiae deletion strains, locus YLR039C, strain RIC1, stronger effect = lower value 0.929 | S. cerevisiae deletion strains, locus YLR058C, strain SHM2, stronger effect = lower value 0.973 | S. cerevisiae deletion strains, locus YLR102C, strain apc9, stronger effect = lower value 0.966 | S. cerevisiae deletion strains, locus YLR262C, strain YPT6, stronger effect = lower value 0.922 | S. cerevisiae deletion strains, locus YLR268W, strain sec22, stronger effect = lower value 0.98 | S. cerevisiae deletion strains, locus YLR330W, strain CHS5, stronger effect = lower value 0.969 | S. cerevisiae deletion strains, locus YLR342W, strain FKS1 (second series), stronger effect = lower value 0.982 | S. cerevisiae deletion strains, locus YLR371W, strain rom2, stronger effect = lower value 0.964 | S. cerevisiae deletion strains, locus YLR418C, strain cdc73, stronger effect = lower value 0.872 | S. cerevisiae deletion strains, locus YML016C, strain PPZ1, stronger effect = lower value 0.97 | S. cerevisiae deletion strains, locus YML032C, strain rad52, stronger effect = lower value 0.925 | S. cerevisiae deletion strains, locus YML124C, strain tub3, stronger effect = lower value 0.954 | S. cerevisiae deletion strains, locus YMR078C, strain ctf18, stronger effect = lower value 0.931 | S. cerevisiae deletion strains, locus YMR223W, strain ubp8, stronger effect = lower value 0.969 | S. cerevisiae deletion strains, locus YMR263W, strain SAP30, stronger effect = lower value 0.975 | S. cerevisiae deletion strains, locus YMR307W, strain GAS1, stronger effect = lower value 0.94 | S. cerevisiae deletion strains, locus YNL067W, strain RPL9B, stronger effect = lower value 0.962 | S. cerevisiae deletion strains, locus YNL233W, strain BNI4, stronger effect = lower value 0.962 | S. cerevisiae deletion strains, locus YNL250W, strain rad50, stronger effect = lower value 0.975 | S. cerevisiae deletion strains, locus YNL271C, strain bni1, stronger effect = lower value 0.972 | S. cerevisiae deletion strains, locus YNL298W, strain CLA4, stronger effect = lower value 0.976 | S. cerevisiae deletion strains, locus YNL307C, strain MCK1, stronger effect = lower value 0.956 | S. cerevisiae deletion strains, locus YNL322C, strain KRE1, stronger effect = lower value 0.986 | S. cerevisiae deletion strains, locus YNR052C, strain pop2, stronger effect = lower value 0.993 | S. cerevisiae deletion strains, locus YOL006C, strain TOP1, stronger effect = lower value 0.854 | S. cerevisiae deletion strains, locus YOL012C, strain htz1 1.14 | S. cerevisiae deletion strains, locus YOL147C, strain pex11, stronger effect = lower value 0.983 | S. cerevisiae deletion strains, locus YOR061W, strain CKA2, stronger effect = lower value 0.998 | S. cerevisiae deletion strains, locus YOR069W, strain VPS5, stronger effect = lower value 0.974 | S. cerevisiae deletion strains, locus YOR136W, strain idh2, stronger effect = lower value 0.985 | S. cerevisiae deletion strains, locus YOR144C, strain elg1, stronger effect = lower value 0.962 | S. cerevisiae deletion strains, locus YOR184W, strain ser1, stronger effect = lower value 0.922 | S. cerevisiae deletion strains, locus YOR316C, strain cot1, stronger effect = lower value 0.964 | S. cerevisiae deletion strains, locus YPL241C, strain CIN2, stronger effect = lower value 0.979 | S. cerevisiae deletion strains, locus YPR119W, strain clb2, stronger effect = lower value 0.964 | S. cerevisiae deletion strains, locus YPR141C, strain kar3, stronger effect = lower value 0.946 | S. cerevisiae deletion strains, locus YPR163C, strain tif3, stronger effect = lower value 0.986 | S. cerevisiae deletion strains, locus YPR167C, strain met16, stronger effect = lower value 0.958 | S. cerevisiae deletion strains, strain wtn01, stronger effect = lower value 0.995 | S. cerevisiae strains, strain wild type, stronger effect = lower value 0.968
active: S. cerevisiae deletion strains, locus YDR502C, strain sam2, stronger effect = lower value 0.913 | S. cerevisiae deletion strains, locus YKR001C, strain vps1, stronger effect = lower value 0.85
